The record followed here is PubChem BioAssay (NCATS).

SMILES strings stand for the structures. Values joined by “and” are separate entries in the source; they are usually repeats but may differ in a detail not shown here. Identical values can stand only once. Unmarked numbers belong to inactive results. Inconclusive results are not listed. Active and inactive are the calls of the source. Unless noted, calls follow the shape of the dose curve; as a rule, active = well fitted curve in either direction with a large enough effect (not every such curve was filed as active); inconclusive = small, poorly fitted or top-dose-only effect, or another doubt; inactive = flat fitted curve, though single readings scatter. A value given as a limit tells only on which side of the number the result lay.

Assay [1] deals with Lysosomal acid glucosylceramidase (Homo sapiens) (UniProt P04062). In words: Glucocerebrosidase-p2 (AID 348; in the data active = potency below about 10 µM; also: potency is read from the fitted curve at half-maximal effect). The settings on record: purified GBA, blue fluorogenic substrate, 40 min. An outline of the steps: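 Compounds titrated from 0.6 nM upwards against 0.2 nM enzyme in pH 5.9 citric acid/KH2PO4, taurocholate, tween-20; blue fluorogenic substrate 80 uM, 40 min room temperature, stopped and read Ex 365/Em 440 for AC50.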

Assay [2] is described as follows: AP1 Signaling Pathway (AID 357).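 Also: ME-180 reporter cells stimulated with EGF at its EC50 level; % is scaled to controls: 0 for no effect and ±100 for the full control effect.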 The note with it: ME-180 AP-1-bla reporter, EGF-induced, beta-lactamase ratio, 5 h; at 7.69 µM (top of the series) unless noted. An outline of the steps:
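A ratiometric CCF4 readout (405 nm excitation; 460 and 530 nm emission) quantified AP-1-driven beta-lactamase in ME-180 cells after 5 h with compound and EC50 EGF; AC50 values were derived for activators and inhibitors.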

Assay [3] concerns the target Cytochrome P450 1A2 (Homo sapiens) (UniProt P05177). In words: p450-cyp1a2 (AID 410; calls by dose curve; also: potency is read from the fitted curve at half-maximal effect;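 as to activity change, negative = inhibition: -100% = full effect of reference inhibitor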). The note with it: recombinant CYP1A2, luciferin-ME demethylation, luminescence; series mostly up to 11.4 µM. An outline of the steps: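 20nM CYP1A2 with 100uM Luciferin-ME (at Km) in 100mM KPO4; compound preincubated 10 min, NADPH regeneration added, 60 min at room temperature. Luciferin quantified by luminescence after detection reagent; normalized to 57 uM furafylline.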

Assay [4] can be described thus: NFAT Signaling Pathway (AID 444).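 Also: carbachol stimulus at about its EC50 of 1 µM final; % is scaled to controls: 0 for no effect and ±100 for the full control effect.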 The note with it: Jurkat NFAT-bla M1, carbachol, beta-lactamase ratio, 5 h; at 7.69 µM (top of the series) unless noted. An outline of the steps:
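Jurkat cells with NFAT-driven β-lactamase reporter and co-expressed M1 receptor, stimulated with carbachol (final 1 uM, ~EC50), compound titration, 5 h at 37 °C. CCF4 loaded 1 h at RT; 460/530 nm ratio gave %activity and AC50.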

Assay [5] is described as follows: Stat Signaling Pathway (AID 446).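 Also: ME-180 cervical cancer cells given 40 pM IL-6 alongside compound; SIE-controlled beta-lactamase reporter measured as 460/530 nm FRET emission ratio; % is scaled to controls: 0 for no effect and ±100 for the full control effect.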 The settings on record: ME-180 SIE beta-lactamase reporter, IL-6 stimulated, 5 h; at 7.69 µM (top of the series) unless noted. In a few lines: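 Reporter line: ME-180 cervical carcinoma, SIE-beta-lactamase. Treatment: compound with 40 pM IL-6, 5 hrs, 37 C, in low-serum OPTI-MEM with 10 mM HEPES pH 7.3. Detection: 460/530 nm fluorescence.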

The target of assay [6] is Glucocorticoid receptor (Homo sapiens) (UniProt P04150). Description: GR-GFP Redistribution (AID 450;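 active = compounds whose dose series gives a full or clear partial fitted curve of increased nuclear translocation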; also: potency is read from the fitted curve at half-maximal effect). The note with it: U2OS GR-GFP nuclear translocation, laser cytometry, 2 h.
Assay [7] has the same target. Description: GR-EFC Redistribution (AID 451; calls by dose curve; also: potency is read from the fitted curve at half-maximal effect). The settings on record: CHO-K1 GR-EFC translocation, beta-gal luminescence, 2 h. An outline of the steps: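 CHO-K1 cells expressing nuclear EA and GR-ED fragments of b-gal; compounds titrated up to 46 uM final, 2 h at 37 C. GR nuclear translocation read as complemented b-gal luminescence after 1 h RT detection.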
Assay [8] addresses Mitogen-activated protein kinase 10 (Mus musculus) (UniProt Q61831). Description: JNK3 AlphaScreen Assay (AID 530).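 Also: kinase came from lysate of stimulated human HepG2 cells; signal reports phosphorylation of biotinylated GST-cJun 1-79 at Ser73 with 10 µM ATP; % is scaled to controls: 0 for no effect and ±100 for the full control effect.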 The settings on record: JNK3 lysate, c-Jun phosphorylation; series mostly up to 11.4 µM. In a few lines: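 Pre-activated (IL-1β/TNFα) JNK3 in HepG2 lysates phosphorylates biotin-GST-cJun(1-79), 10 uM ATP; anti-phospho-cJun(Ser73) AlphaScreen read at room temperature, pH 7.6 Tris buffer. Compounds pre-incubated 15 min as titrations.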

Assay [9] concerns the target 3',5'-cyclic-AMP phosphodiesterase 4B (Homo sapiens) (UniProt Q07343). In words: qHTS Assay for Inhibitors of PDE-IV (AID 607; active = well fitted activation curve with a large enough effect in the main read-out, with a control signal flat, not every such curve was filed as active; also: % of control where 0% means no effect). The settings on record: HEK293 ACTOne CNG channel cells, membrane potential fluorescence; series mostly up to 22.9 µM. In a few lines:
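Cell-based read-out of cAMP via a modified cyclic nucleotide-gated channel and membrane potential dye (535/590 nm) in HEK293 cells expressing PDE4 endogenously. Compounds tested up to 22.9 uM final; 100 uM RO 20-1724 reference.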
(qHTS replaces the single test concentration by a dilution series.)

Lysosomal acid glucosylceramidase (Homo sapiens), sequence (P04062 whole entry, looked up): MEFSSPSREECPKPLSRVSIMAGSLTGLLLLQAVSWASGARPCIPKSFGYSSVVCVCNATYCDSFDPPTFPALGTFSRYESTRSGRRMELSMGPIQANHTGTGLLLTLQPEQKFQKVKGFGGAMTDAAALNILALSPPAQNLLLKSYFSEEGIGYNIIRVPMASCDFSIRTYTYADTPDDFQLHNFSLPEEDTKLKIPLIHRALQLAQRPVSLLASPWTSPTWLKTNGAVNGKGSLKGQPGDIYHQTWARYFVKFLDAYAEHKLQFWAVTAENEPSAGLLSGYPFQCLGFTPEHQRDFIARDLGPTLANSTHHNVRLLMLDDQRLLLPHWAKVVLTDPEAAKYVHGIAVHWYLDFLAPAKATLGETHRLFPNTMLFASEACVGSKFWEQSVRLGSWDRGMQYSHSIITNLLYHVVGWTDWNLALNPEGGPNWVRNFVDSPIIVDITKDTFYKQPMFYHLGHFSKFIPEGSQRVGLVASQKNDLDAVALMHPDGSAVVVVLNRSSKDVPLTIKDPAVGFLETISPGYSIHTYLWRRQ
3',5'-cyclic-AMP phosphodiesterase 4B (Homo sapiens), sequence (Q07343 whole entry, looked up): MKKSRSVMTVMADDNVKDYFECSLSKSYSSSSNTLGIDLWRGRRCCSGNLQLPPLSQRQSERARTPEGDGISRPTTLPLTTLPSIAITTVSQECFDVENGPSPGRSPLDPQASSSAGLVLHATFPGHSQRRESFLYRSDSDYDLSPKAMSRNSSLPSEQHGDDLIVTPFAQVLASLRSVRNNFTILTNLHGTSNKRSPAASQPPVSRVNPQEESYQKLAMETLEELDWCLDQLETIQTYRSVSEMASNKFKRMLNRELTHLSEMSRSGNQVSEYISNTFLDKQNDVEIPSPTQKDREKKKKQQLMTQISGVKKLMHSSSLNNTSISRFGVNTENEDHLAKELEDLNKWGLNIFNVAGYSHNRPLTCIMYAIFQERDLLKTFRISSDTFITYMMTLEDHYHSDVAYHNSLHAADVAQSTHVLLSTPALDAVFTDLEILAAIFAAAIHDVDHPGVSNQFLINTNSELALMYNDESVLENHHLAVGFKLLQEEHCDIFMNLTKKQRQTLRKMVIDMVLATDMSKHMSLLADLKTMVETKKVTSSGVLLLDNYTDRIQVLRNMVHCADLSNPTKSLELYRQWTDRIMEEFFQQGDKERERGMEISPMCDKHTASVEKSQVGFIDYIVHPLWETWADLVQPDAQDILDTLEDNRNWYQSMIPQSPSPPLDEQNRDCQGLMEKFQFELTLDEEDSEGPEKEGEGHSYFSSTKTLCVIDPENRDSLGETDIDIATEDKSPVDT
Cytochrome P450 1A2 (Homo sapiens), sequence (P05177 whole entry, looked up): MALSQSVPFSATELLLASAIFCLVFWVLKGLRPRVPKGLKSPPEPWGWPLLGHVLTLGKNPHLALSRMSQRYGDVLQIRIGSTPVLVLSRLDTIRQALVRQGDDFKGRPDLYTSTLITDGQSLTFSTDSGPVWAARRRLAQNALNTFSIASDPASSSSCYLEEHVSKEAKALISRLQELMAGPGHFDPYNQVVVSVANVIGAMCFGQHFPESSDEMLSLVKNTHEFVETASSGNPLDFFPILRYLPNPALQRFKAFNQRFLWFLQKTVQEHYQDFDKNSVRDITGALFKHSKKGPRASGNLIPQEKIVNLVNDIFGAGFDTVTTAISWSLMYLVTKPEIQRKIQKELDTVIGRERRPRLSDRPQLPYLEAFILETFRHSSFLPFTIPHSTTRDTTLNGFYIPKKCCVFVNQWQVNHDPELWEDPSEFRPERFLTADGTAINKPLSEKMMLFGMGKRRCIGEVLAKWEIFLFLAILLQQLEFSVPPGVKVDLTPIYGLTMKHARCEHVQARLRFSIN
Glucocorticoid receptor (Homo sapiens), sequence (P04150 whole entry, looked up, the tested form may be a part): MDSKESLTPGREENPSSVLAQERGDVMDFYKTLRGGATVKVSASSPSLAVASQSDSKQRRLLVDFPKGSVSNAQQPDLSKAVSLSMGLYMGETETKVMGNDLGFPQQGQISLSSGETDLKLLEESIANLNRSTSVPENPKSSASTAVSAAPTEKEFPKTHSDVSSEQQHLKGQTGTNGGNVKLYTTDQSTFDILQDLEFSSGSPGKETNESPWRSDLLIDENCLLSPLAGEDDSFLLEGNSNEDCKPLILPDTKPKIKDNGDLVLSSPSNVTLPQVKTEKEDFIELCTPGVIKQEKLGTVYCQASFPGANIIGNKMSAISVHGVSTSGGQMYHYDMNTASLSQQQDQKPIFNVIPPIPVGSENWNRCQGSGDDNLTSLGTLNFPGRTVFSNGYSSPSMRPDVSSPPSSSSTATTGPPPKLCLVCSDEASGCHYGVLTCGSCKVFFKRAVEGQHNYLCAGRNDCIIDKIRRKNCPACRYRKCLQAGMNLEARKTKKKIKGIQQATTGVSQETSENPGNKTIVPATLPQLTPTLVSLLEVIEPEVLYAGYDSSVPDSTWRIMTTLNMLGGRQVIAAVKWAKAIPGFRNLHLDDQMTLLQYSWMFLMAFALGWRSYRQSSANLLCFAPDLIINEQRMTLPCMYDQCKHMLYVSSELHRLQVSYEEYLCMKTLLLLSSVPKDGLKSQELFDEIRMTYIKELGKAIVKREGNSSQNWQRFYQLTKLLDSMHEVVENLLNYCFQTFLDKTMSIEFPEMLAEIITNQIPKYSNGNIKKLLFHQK

Take `O=C(O)C1=C/C(=C(/c2ccccc2)c2cc(C(=O)O)c(O)c3ccccc23)c2ccccc2C1=O`: the Potency in assay [1] was above 11.4 µM; in assay [6], above 46 µM; in assay [7], above 9.22 µM. Moreover, the activity change, negative = inhibition in assay [2] was 1.91% and 8.74%; in assay [4], 12% and -21.2%. In addition, the Potency entry in assay [3], in assay [8] and in [9] was “inactive” in each case. For the same molecule, the activity, negative = inhibition in assay [5] was 2.38% and 8.71%.

For the molecule `NCOC(=O)Cc1ccc(Br)cc1`, the Potency was above 11.4 µM in [1], 0.2 µM (active) in [3], above 46 µM in assay [6] and above 9.22 µM in [7]. Further, the results for the activity change, negative = inhibition in assay [2] and in assay [4] were 2.56% and 11%, respectively. In addition, the activity, negative = inhibition in assay [5] is 5.96%. The Potency entry in assay [8] and in assay [9] was “inactive” throughout.

In the case of `O=C(O)C/C(=C\c1ccccc1)C(=O)O`, the Potency in [1] was above 11.4 µM; in assay [6] it was above 46 µM; in [7], above 9.22 µM. Also, the results for the activity change, negative = inhibition in assay [2] and in assay [4] were 7.15% and -2.46%, respectively. For the same molecule, the Potency result in [3], in assay [8] and in assay [9] was “inactive” each time. Also, in assay [5], the activity, negative = inhibition is 10.5%.

With `Cc1n[nH]c2ccccc2c1=O`, the Potency in assay [1] is above 11.4 µM; in assay [3], 0.398 µM (active); in [6] it was above 46 µM; in assay [7] it was above 9.22 µM. For the same molecule, the activity change, negative = inhibition in [2] is -6.55%; in assay [4], -1.3%. For the same molecule, the activity, negative = inhibition in assay [5] was 10.2%. Further, the Potency entry in assay [8] and in assay [9] was “inactive” throughout.

On to `Nc1ncnc2c1ncn2C[C@@H](O)C(=O)O`, for which the values for the Potency in [1], in assay [6] and in [7] were above 11.4 µM, above 46 µM and above 9.22 µM, respectively. Besides, the values for the activity change, negative = inhibition in assay [2] and in assay [4] were 8.44% and 2.36%, respectively. The Potency result in [3], in [8] and in [9] was “inactive” each time. For the same molecule, the activity, negative = inhibition in [5] is -0.0646%.

As for `O=C(O)[C@@H]1Cc2c([nH]c3ccccc23)[C@@H](CCCCO)N1`, the Potency in [1] was above 11.4 µM; in assay [6], above 46 µM; in [7], above 9.22 µM. The activity change, negative = inhibition in assay [2] was -12.4%; in assay [3], -9.6% [at 2.29 µM]; in assay [4], 3.55%. For the same molecule, the activity, negative = inhibition in assay [5] is -0.601%. For the same molecule, the Potency entry in [8] and in assay [9] was “inactive” each time.

Take `Cc1ccc(S(=O)(=O)NC(=O)OC23COCN2COC3)cc1`: the Potency in assay [1] was above 11.4 µM; in assay [6] it was above 46 µM; in assay [7] it was above 9.22 µM. Further, the activity change, negative = inhibition in [2] was 8.05%; in assay [4] it was 27.6%. The Potency result in [3], in assay [8] and in assay [9] was “inactive” throughout. Moreover, the activity, negative = inhibition in assay [5] is 15.3%.

Regarding `Cc1noc(NC(=O)Nc2ccccc2F)c1C#N`, the Potency was above 11.4 µM in [1], 0.794 µM (active) in [3], above 46 µM in assay [6] and above 9.22 µM in [7]. The activity change, negative = inhibition was -0.973% in assay [2] and 11.4% in [4]. The activity, negative = inhibition in assay [5] was -14.1%. The Potency entry in assay [8] and in [9] was “inactive” each time.

Consider `Cc1ncc(CSC(=N)N)n1Cc1ccccc1`, for which the Potency in [1] was above 11.4 µM; in assay [6], above 46 µM; in [7], above 9.22 µM. The activity change, negative = inhibition is 6.64% in assay [2] and -15.5% in [4]. Also, the Potency entry in assay [3], in [8] and in assay [9] was “inactive” in each case. The activity, negative = inhibition in assay [5] was 4.51%.

`CC1(C)OC[C@@H]2O[C@H](n3cnc4c(N)nc(Cl)nc43)[C@@H](OS(C)(=O)=O)[C@@H]2O1`: the Potency in assay [1] was above 11.4 µM; in assay [6], above 46 µM; in assay [7], above 9.22 µM. In addition, the figures for the activity change, negative = inhibition in assay [2], in assay [3] and in assay [4] were -1.96%, -14.5% [at 2.29 µM] and -7%, respectively. In assay [5], the activity, negative = inhibition was -0.333%. Besides, the Potency entry in [8] and in assay [9] was “inactive” throughout.

For `Nc1ncnc2c1ncn2CCCCC(=O)O`, the Potency in assay [1] is above 11.4 µM; in assay [6], above 46 µM; in [7] it was above 9.22 µM. The activity change, negative = inhibition was 10.7% in assay [2] and 13.9% in assay [4]. In addition, the Potency entry in assay [3], in [8] and in assay [9] was “inactive” each time. Also, the activity, negative = inhibition in assay [5] is -0.241%.

Consider `Fc1cccc(F)c1C(Nc1nncs1)Nc1nncs1`, for which the Potency was above 11.4 µM in assay [1], above 46 µM in assay [6] and above 9.22 µM in assay [7]. In addition, the activity change, negative = inhibition is 1.35% in assay [2], 12.3% [at 2.29 µM] in assay [3] and 15.7% in assay [4]. Also, the activity, negative = inhibition in assay [5] was 6.21%. Moreover, the Potency entry in [8] and in assay [9] was “inactive” throughout.

In the case of `Cc1ccc(S(=O)(=O)Oc2cc(N)c3c(n2)CCC3)cc1`, the figures for the Potency in [1], in [6] and in [7] were above 11.4 µM, above 46 µM and above 9.22 µM, respectively. In addition, the activity change, negative = inhibition in [2] was 11.1%; in assay [3], -19.4% [at 2.29 µM]; in assay [4], 9.71%. Besides, the activity, negative = inhibition in assay [5] was -5.99%. Also, the Potency entry in [8] and in [9] was “inactive” in each case.

For the molecule `C1CCN(CC[C@@H]2CCCCN2)CC1`, the results for the Potency in assay [1], in [6] and in [7] were above 11.4 µM, above 46 µM and above 9.22 µM, respectively. In addition, the activity change, negative = inhibition is 12.5% in [2] and 8.93% in [4]. The Potency entry in [3], in assay [8] and in assay [9] was “inactive” in each case. In assay [5], the activity, negative = inhibition is -0.348%.

Regarding `c1cc(NNc2cccc(-c3nn[nH]n3)c2)cc(-c2nn[nH]n2)c1`, the Potency in [1] is above 11.4 µM; in assay [6] it was above 46 µM; in [7] it was above 9.22 µM. Moreover, the activity change, negative = inhibition is 5.72% in assay [2], -15.5% [at 2.29 µM] in assay [3] and 2.46% in [4]. In assay [5], the activity, negative = inhibition is 2.5%. In addition, the Potency entry in assay [8] and in [9] was “inactive” in each case.

Consider `Nc1nc(N)c2[nH]cnc2n1` (tested in a mixture with another compound), for which the Potency in assay [1] was above 11.4 µM; in [6] it was above 46 µM; in [7] it was above 9.22 µM. In addition, the results for the activity change, negative = inhibition in [2], in assay [3] and in assay [4] were 4.54%, -5.5% [at 2.29 µM] and 20.2%, respectively. In addition, the activity, negative = inhibition in [5] was 4.45%. Also, the Potency entry in assay [8] and in [9] was “inactive” in each case.
